Experimental findings from PubChem BioAssay (Tox21) are described below.

Inconclusive results are not listed. Values without a mark were called inactive. Active and inactive are the calls of the source. The call rests on the fitted dose curve; in most records, active means well fitted cell-killing curve with a large enough effect in the repeat runs; inconclusive means weak or mixed curves, or effect the other way; inactive means flat fitted curve, though single readings scatter.
On the % scale 0 is the no-effect control and ±100 the full control effect.

The assay can be described thus: qHTS RealTime-Glo MT Cell Viability Assay in HEK293 cells - 24 hour (AID 1224886). Further: top concentration of the series differs between compounds; nearly all actives have a fitted effect of over 50% in size. The conditions noted are these: RealTime-Glo luminescence; series mostly up to 76.8 µM. From the text:
National Center for Advancing Translational Sciences [NCATS]
NIH Chemical Genomics Center [NCGC]
U.S. Environmental Protection Agency [EPA]
National Institutes of Environmental Health Sciences [NIEHS]
National Toxicology Program [NTP]
U.S. Food and Drug Administration [FDA]
Measure of cell viability is critical in the cell-base assay. Analysis of cell viability is necessary for the characterization of cell responses to cytotoxic drugs and environmental stress. A RealTime-Glo MT Cell Viability Assay to monitor cell viability in real time of continues cell culture during 40 hours of compound treatment was used to screen Tox21 10K library compounds in Hek293 cells. The RealTime-Glo MT Cell Viability Assay is a nonlytic, homogeneous, bioluminescent method to measure cell viability in real time using a simple, plate-based method. The assay involves adding NanoLuc luciferase and a cell-permeant prosubstrate to cells in culture. Viable cells reduce the proprietary prosubstrate to generate a substrate for NanoLuc luciferase. This substrate diffuses from cells into the surrounding culture medium, where it is rapidly used by the NanoLuc Enzyme to produce a luminescent signal. The signal correlates with the number of viable cells, making the assay well suited for cytotoxicity studies.
Tox21 Assay Protocol Summary:
The mixture of Hek293 cell suspension and reagents were dispensed at 600cells/6 ul/well in 1536-well tissue culture treated black solid bottom plates using a Multidrop dispenser. After the assay plates were incubated at a 37 C/5% CO2 incubator for 5 hours, 23 nL of compounds dissolved in DMSO, positive and negative controls was transferred to the assay plate by a pintool work station. The plates were incubated at 37 C for 40 hours. The luminescence intensity were measured at 0h, 8h, 16h, 24h, 32h and 40h time points using ViewLux plate reader during compound treatment.
For the compound `CCCCCCCCCCCBr`, the outcome was inactive. Still for that read-out and setting: the value for `CCc1ncc(C)[nH]1` was “inactive”; that for `OCCC(F)(F)C(F)(F)C(F)(F)C(F)(F)C(F)(F)C(F)(F)F` was “inactive”. Turning to `Cc1cc(C)c(C)c(C)c1`, the call was inactive. On the same count and under the same terms, the value for `C/C=C(\C)C=O` was “inactive”; that for `C=CCn1cc[n+](C)c1` was “inactive”; that for `CCO[Si](CC(C)C)(OCC)OCC` was “inactive”. As for `CCCCC(CC)COC(=O)CC#N` (stereo not given), the outcome was inactive.

For the compound `CCOC(=O)c1ccc(N(C)C)cc1`, the compound was called inactive.

Regarding `CCO/C=C1\N=C(c2ccccc2)OC1=O`, the compound was classed as inactive. On the same count and under the same terms, the same measure for `Cc1cccc(N)n1`: “inactive”. The same measure, in the same setting: the same measure for `CCCCN(CCCC)CCCCCCN(CCCC)CCCC`: “inactive”. On the same count and under the same terms, the same measure for `CC1(C)S[C@@H]2[C@H](NC(=O)Cc3ccccc3)C(=O)N2[C@H]1C(=O)O` (tested in a mixture with another compound): “inactive”; for `CC[C@@]1(c2ccccc2)NC(=O)N(C)C1=O`: “inactive”. On to `CCCC(=O)CC`, for which the outcome was inactive. Consider `CCCCCC(CC)OC(=O)CCCOc1ccc(Cl)cc1Cl` (stereo not given), for which the outcome was inactive. For `C[Si](C)(C)O[Si](O)(O)O`, the compound was called inactive. Still for that read-out and setting: the same measure for `CCCCCCCCS(=O)(=O)O`: “inactive”. Still for that read-out and setting: the value for `CC(C)(C)C(=O)CCc1ccc(Cl)cc1` was “inactive”. On the same count and under the same terms, the same measure for `NC(=O)CC[C@@H](N)C(=O)O`: “inactive”; for `O=C1CC2(CCCC2)CC(=O)N1CCNCC1COc2ccccc2O1` (stereo not given): “inactive”.

For the compound `CC(=O)SC[C@@H](C)C(=O)N1CCC[C@H]1C(=O)N[C@@H](Cc1ccccc1)C(=O)O`, the result was inactive. Consider `COC(=O)/C=C(\C)CCC=C(C)C`, for which the compound was classed as inactive.

As to `C[C@H]1COc2c(C3(N)CC3)c(F)cc3c(=O)c(C(=O)O)cn1c23`, the outcome was inactive.

Turning to `CCOC(=O)CC(C(C)=O)C(C)=O`, the outcome was inactive.

With `Cc1ccc(S(=O)(=O)NC(=O)NN2CC3CCCC3C2)cc1` (stereo not given), the compound was classed as inactive. Same read-out and setting: the value for `Cc1cc(O)c(Cl)cc1C` was “inactive”; that for `COCCCOc1cc(C[C@@H](C[C@H](N)[C@@H](O)C[C@H](C(=O)NCC(C)(C)C(N)=O)C(C)C)C(C)C)ccc1OC` was “inactive”. The same measure, in the same setting: the value for `COc1cc(C(=O)NC2CCCNC2)cc(OC)c1OC` (stereo not given) was “inactive”; that for `O=S(=O)(O)c1cc(I)c(O)c2ncccc12` was “inactive”; that for `N#Cc1cc(NC(=O)C(=O)O)c(Cl)c(NC(=O)C(=O)O)c1` was “inactive”. The same measure, in the same setting: the same measure for `CC(C)c1cc(C(C)C)cc(C(C)C)c1`: “inactive”; for `CC(C)C[P+](C)(CC(C)C)CC(C)C`: “inactive”. For `CCCCCCCCCCCCCCCC(=O)OC`, the activity change, negative = cytotoxicity is -2.1% [at 15.8 µM]. On to `C=CCOC(=O)CCCCCCCC`, for which the compound was called inactive. As for `CC(C)(C)NCC(O)COc1cccc2c1CCC(=O)N2` (stereo not given), the call was inactive.

`CCCCCCCCCCCCCCCC/C=C/C1CC(=O)OC1=O` (stereo not given): the call was inactive.

In the case of `O=C1CCCc2c(O)cccc21`, the compound was classed as inactive. `CCCC(=O)OC`: the compound was classed as inactive. For `Cc1ccc(O)c([N+](=O)[O-])c1`, the compound was classed as inactive.
